The values that follow come from the supplement of paper PMC12340641.

Counter-ions that a name gives are not always drawn.

Test [1] concerns the target IKZF1 (dCK*-IKZF1 fusion in HEK293FT) (UniProt Q13422). Put plainly: inhibition of IKZF1 HTRF signal (DMSO = 0%, pomalidomide 10 uM = 100%); higher = lower IKZF1 protein level. As to conditions: compound concentration: 5 uM, overnight (~20 h). In outline: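 After overnight treatment at 37 °C with 5 μM compound in single wells, HEK293FT cells (2000/well, 384-well) stably expressing an IKZF1 fusion were lysed for 30 min at room temperature. A commercial HTRF total-IKZF1 antibody kit was incubated with the lysate overnight, and the time-resolved FRET ratio at 665/620 nm was corrected for background. Data are given as percent inhibition of IKZF1 signal relative, on each plate, to vehicle and a reference degrader, set at 0% and 100% respectively.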
For orientation: In TR-FRET formats the signal depends on donor and acceptor labels being close together.

Test [2] concerns HEK293FT dCK*-only. Nature of the test: relative growth in counter assay (no AraC = 100%, AraC + DMSO = 0%); higher = more growth rescue independent of IKZF1. Conditions: compound concentration: 5 uM; AraC concentration: 0.3 uM; overnight pretreatment + 4 days AraC. In outline: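 Counter assay in HEK293FT cells expressing dCK* alone (300/well, 384-well). Cells received 5 μM compound 2 h after seeding, then after overnight at 37 °C a nucleoside suicide substrate at 0.3 μM plus medium for 4 days. On day 5, Hoechst 33342-stained nuclei were counted by imaging. Relative growth was normalised per plate to wells without suicide substrate (100%) and substrate plus vehicle (0%).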

Test [3] concerns HEK293FT dCK*-IKZF1. Put plainly: relative growth recovery (pomalidomide 10 uM = 100%, DMSO = 0%); higher = more growth rescue (IKZF1 fusion degradation). As to conditions: compound concentration: 5 uM; AraC concentration: 0.3 uM; overnight pretreatment + 4 days AraC. Summed up:
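Means of duplicates from different days are given for growth recovery, normalised per plate against a reference degrader and vehicle. The reference degrader set the 100% level and vehicle the 0% level. HEK293FT cells stably expressing a deoxycytidine kinase–IKZF1 fusion (300/well, 384-well) received 5 μM compound 2 h after seeding and, after overnight at 37 °C, 0.3 μM of a nucleoside suicide substrate plus medium for 4 days. Nuclei stained with Hoechst 33342 were then counted by whole-well imaging on day 5.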

Sequence of IKZF1 (dCK*-IKZF1 fusion in HEK293FT) (Q13422 whole entry, looked up, the tested form may be a part): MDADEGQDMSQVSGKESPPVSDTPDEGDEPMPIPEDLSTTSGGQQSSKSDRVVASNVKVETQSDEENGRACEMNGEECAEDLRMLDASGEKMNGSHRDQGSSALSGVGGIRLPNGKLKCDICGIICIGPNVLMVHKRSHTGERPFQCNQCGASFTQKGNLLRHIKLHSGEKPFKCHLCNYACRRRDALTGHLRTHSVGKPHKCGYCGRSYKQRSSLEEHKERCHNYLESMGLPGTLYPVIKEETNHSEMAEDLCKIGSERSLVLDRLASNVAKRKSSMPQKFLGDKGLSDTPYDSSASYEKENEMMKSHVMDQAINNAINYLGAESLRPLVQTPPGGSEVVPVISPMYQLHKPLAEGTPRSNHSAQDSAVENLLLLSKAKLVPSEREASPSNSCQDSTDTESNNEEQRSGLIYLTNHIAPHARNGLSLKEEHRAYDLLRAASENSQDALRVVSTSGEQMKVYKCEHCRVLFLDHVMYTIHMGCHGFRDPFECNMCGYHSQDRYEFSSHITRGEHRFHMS

Turning to `Oc1c(I)cc(I)c2cccnc12`, the “inhibition of IKZF1 HTRF signal” value in test [1] is -30.6%. Further, the “relative growth in counter assay” value in test [2] was -11.2%. Also, in test [3], the relative growth recovery was -3.46%.

Regarding `c1ccc(C(NCCNC(c2ccccc2)c2ccccc2)c2ccccc2)cc1`, the “inhibition of IKZF1 HTRF signal” value in test [1] was -1.32%. In test [2], the “relative growth in counter assay” value came to 3.27%. The relative growth recovery in test [3] stood at 3.32%.

For the compound `C=C1CCC2[C@](C)(CO)[C@H](O)CC[C@@]2(C)[C@@H]1C/C=C1/C(=O)OC[C@H]1O` (some centres not stated) [Andrographolide], the “inhibition of IKZF1 HTRF signal” value in test [1] is 0.47%. Further, the “relative growth in counter assay” value in test [2] is -20.8%. In addition, in test [3], the relative growth recovery is -5.34%.

On to `CC1(C)Oc2ccc(C#N)cc2[C@@H](N2CCCC2=O)[C@@H]1O.CC1(C)Oc2ccc(C#N)cc2[C@H](N2CCCC2=O)[C@H]1O` [levcromakalim], for which the “inhibition of IKZF1 HTRF signal” value in test [1] is -32.9%. In test [2], the “relative growth in counter assay” value was 4.22%. Also, the relative growth recovery in test [3] is -0.84%.

For the compound `Cc1ccc(S(=O)(=O)c2ccc([N+](=O)[O-])o2)cc1`, the “inhibition of IKZF1 HTRF signal” value in test [1] was -48.9%. In addition, the “relative growth in counter assay” value in test [2] is -34%. Also, in test [3], the relative growth recovery was -12.9%.

As for `O=C1c2c(O)ccc(O)c2C(=O)c2c(NCCNCCO)ccc(NCCNCCO)c21`, the “inhibition of IKZF1 HTRF signal” value in test [1] was 5.77%. In addition, the “relative growth in counter assay” value in test [2] was -35.5%. Moreover, the relative growth recovery in test [3] was -13.7%.

As to `COc1ccc(/C=C/C(=O)/C=C(O)/C=C/c2ccc(OC)c(OC)c2)cc1OC` [Dimethylcurcumin, ASC-J9], in test [1], the “inhibition of IKZF1 HTRF signal” value is -40.7%. Moreover, in test [2], the “relative growth in counter assay” value was -25.6%. For the same compound, the relative growth recovery in test [3] is -5.62%.

In the case of `CO[C@H]1CC[C@H](N2C(=O)CNc3ncc(-c4ccc(C(C)(C)O)nc4)nc32)CC1`, the “inhibition of IKZF1 HTRF signal” value in test [1] was -19.1%. Also, the “relative growth in counter assay” value in test [2] was -9.67%. Moreover, the relative growth recovery in test [3] was -7.24%.

For the compound `NS(=O)(=O)c1ccc(S(=O)(=O)Nc2cccc3c(Cl)c[nH]c23)cc1` [Indisulam], the “inhibition of IKZF1 HTRF signal” value in test [1] is -6.45%. In addition, in test [2], the “relative growth in counter assay” value was -24.4%. Moreover, the relative growth recovery in test [3] was -3.02%.

`Nc1ccc(S(=O)(=O)Nc2cnc3ccccc3n2)cc1`: the “inhibition of IKZF1 HTRF signal” value in test [1] was -31.3%. The “relative growth in counter assay” value in test [2] is -4.7%. Further, the relative growth recovery in test [3] was -1.83%.

As for `O=c1[nH]c(=O)n([C@H]2C[C@H](O)[C@@H](CO)O2)cc1F`, the “inhibition of IKZF1 HTRF signal” value in test [1] is -24.3%. The “relative growth in counter assay” value in test [2] is -31.1%. Further, in test [3], the relative growth recovery was -9.89%.

As to `CO[C@H]1O[C@@H]2O[C@@]3(C)CC[C@H]4[C@H](C)CC[C@@H]([C@H]1C)[C@@]24OO3` [Artemether], the “inhibition of IKZF1 HTRF signal” value in test [1] is -26.4%. Moreover, the “relative growth in counter assay” value in test [2] is -14.4%. For the same compound, the relative growth recovery in test [3] is -5.75%.

Take `CCN(CC)c1ccc(C(=C2C=CC(=[N+](CC)CC)C=C2)c2ccccc2)cc1` [Brilliant Green]: the “inhibition of IKZF1 HTRF signal” value in test [1] came out at 79.8%. In addition, the “relative growth in counter assay” value in test [2] is -35%. Further, the relative growth recovery in test [3] was -14.4%.

Turning to `COc1cnc(NS(=O)(=O)c2ccc(N)cc2)nc1`, the “inhibition of IKZF1 HTRF signal” value in test [1] is -36.1%. Moreover, the “relative growth in counter assay” value in test [2] was -10.1%. Besides, the relative growth recovery in test [3] was -3.84%.

`COc1cccc2c(O)c3c(O)c4c(c(O)c3c(O)c12)=C(O[C@H]1C[C@H](N)[C@H](O)[C@H](C)O1)C[C@](O)(C(=O)CO)C=4` [Doxorubicin HCl]: in test [1], the “inhibition of IKZF1 HTRF signal” value was determined as 40.1%. In addition, the “relative growth in counter assay” value in test [2] is -34.4%. Also, in test [3], the relative growth recovery is -13.4%.

`Oc1cccc2cc3cccc(O)c3c(O)c12` [dithranol]: the “inhibition of IKZF1 HTRF signal” value in test [1] is -46.9%. In addition, the “relative growth in counter assay” value in test [2] was 3.52%. Moreover, in test [3], the relative growth recovery was -0.86%.

Take `COC(=O)Nc1nc2cc(C(=O)c3cccs3)ccc2[nH]1` [nocodazole]: the “inhibition of IKZF1 HTRF signal” value in test [1] was -12%. For the same compound, the “relative growth in counter assay” value in test [2] is -33%. In addition, in test [3], the relative growth recovery was -11.6%.

With `O=C1c2c(O)cccc2Cc2cccc(O)c21`, in test [1], the “inhibition of IKZF1 HTRF signal” value was determined as 14%. In addition, in test [2], the “relative growth in counter assay” value is -0.62%. Also, the relative growth recovery in test [3] is -0.185%.

Consider `COc1cc([C@@H]2c3cc4c(cc3[C@@H](O[C@@H]3O[C@@H]5COC(c6cccs6)O[C@H]5[C@H](O)[C@H]3O)[C@H]3COC(=O)C23)OCO4)cc(OC)c1O` (some centres not stated) [Teniposide], for which the “inhibition of IKZF1 HTRF signal” value in test [1] was -45.1%. In test [2], the “relative growth in counter assay” value is -34.3%. Also, the relative growth recovery in test [3] is -12.5%.

In the case of `CN(C)C1CCN(C(=O)c2ccc(NC(=O)Nc3ccc(-c4nc(N5CCOCC5)nc(N5CCOCC5)n4)cc3)cc2)CC1`, the “inhibition of IKZF1 HTRF signal” value in test [1] was 27.3%. Also, the “relative growth in counter assay” value in test [2] was -6.76%. In addition, the relative growth recovery in test [3] is -0.95%.

On to `CC1=C(/C=C/C(C)=C/C=C/C(C)=C/C=C/C=C(C)/C=C/C=C(C)/C=C/C2=C(C)CCCC2(C)C)C(C)(C)CCC1`, for which the “inhibition of IKZF1 HTRF signal” value in test [1] is -23.6%. Also, in test [2], the “relative growth in counter assay” value is -13.6%. The relative growth recovery in test [3] is -1.69%.

Take `CC(C)COCC(CN(Cc1ccccc1)c1ccccc1)N1CCCC1` (configuration not stated) [bepridil]: in test [1], the “inhibition of IKZF1 HTRF signal” value came out at 21.1%. Moreover, the “relative growth in counter assay” value in test [2] is -3.99%. In addition, the relative growth recovery in test [3] was -1.14%.

On to `Clc1ccc2c(N3CCN(CCCN4CCN(c5ccnc6cc(Cl)ccc56)CC4)CC3)ccnc2c1`, for which the “inhibition of IKZF1 HTRF signal” value in test [1] came to 17%. Moreover, in test [2], the “relative growth in counter assay” value came to 3.87%. Further, in test [3], the relative growth recovery is -1.17%.

Consider `O=C1Nc2ccccc2/C1=C1/Nc2ccccc2/C1=N\O` [indirubin-3-monoxime], for which the “inhibition of IKZF1 HTRF signal” value in test [1] was -16.5%. In test [2], the “relative growth in counter assay” value is 4.61%. Further, in test [3], the relative growth recovery was determined as 1.19%.

On to `NS(=O)(=O)c1cc2c(cc1Cl)NC(C(Cl)Cl)NS2(=O)=O` (configuration not stated), for which the “inhibition of IKZF1 HTRF signal” value in test [1] is 19.3%. Further, the “relative growth in counter assay” value in test [2] is -3.14%. In test [3], the relative growth recovery was -3.58%.

With `CN1CCN(CCCN2c3ccccc3Sc3ccc(C(F)(F)F)cc32)CC1` [Trifluoperazine  HCl], in test [1], the “inhibition of IKZF1 HTRF signal” value was -1.13%. The “relative growth in counter assay” value in test [2] was 28.7%. In addition, the relative growth recovery in test [3] is 3.73%.

With `Cc1cccc(C)c1NC(=O)C(C)N` (configuration not stated) [Tocainide], the “inhibition of IKZF1 HTRF signal” value in test [1] turned out to be 20.5%. Moreover, the “relative growth in counter assay” value in test [2] was -12.9%. Moreover, the relative growth recovery in test [3] is -3.04%.

Take `CC/C(=C(\c1ccc(O)cc1)c1ccc(OCCN(C)C(=O)COCCOCCOCCOc2cccc(C(=O)c3csc([C@@H]4CCCN4C(=O)[C@@H](NC(=O)[C@H](C)NC)C4CCCCC4)n3)c2)cc1)c1ccccc1`: the “inhibition of IKZF1 HTRF signal” value in test [1] was found to be 13.9%. In addition, in test [2], the “relative growth in counter assay” value is -31.8%. Besides, the relative growth recovery in test [3] was -11.5%.

As to `O=C1Nc2c(ccc(Cl)c2Cl)C1=NO`, in test [1], the “inhibition of IKZF1 HTRF signal” value is -26.5%. Also, the “relative growth in counter assay” value in test [2] is -8.31%. In test [3], the relative growth recovery is -2.38%.
